# Laboratory results as given in paper PMC11062922 (Nature Chemical Biology, 2023).
# Where two headings read alike, the source gives them in different places.
# What was measured:
# Set-up in all cases: species or system human, MV4-11 + K-562 + COLO205 + SK-N-BE2 + OVCAR-8
# ADRBK1 = conditions: read-out: apparent Kd, compound concentrations: 100 nM and 1000 nM (sheet 'Samples'), n = 1
# AKT3 = conditions: read-out: apparent Kd, compound concentrations: 100 nM and 1000 nM (sheet 'Samples'), n = 1
# CDC42BPA = conditions: read-out: apparent Kd; compound concentrations: 100 nM and 1000 nM (sheet 'Samples'), CATDS: 2.9889506530370698E-2; n = 1
# CDC42BPB = conditions: read-out: apparent Kd; compound concentrations: 100 nM and 1000 nM (sheet 'Samples'), CATDS: 7.2209321727509101E-2; n = 1
# CDC42BPG = conditions: read-out: apparent Kd; compound concentrations: 100 nM and 1000 nM (sheet 'Samples'), CATDS: 5.7260921277851103E-2; n = 1
# CDKL5 = conditions: read-out: apparent Kd; compound concentrations: 100 nM and 1000 nM (sheet 'Samples'), CATDS: 3.0884187274208798E-2; n = 1
# CHEK1 = conditions: read-out: apparent Kd; compound concentrations: 100 nM and 1000 nM (sheet 'Samples'), CATDS: 4.9980963828105997E-2; n = 1
# JAK2 = conditions: read-out: apparent Kd; compound concentrations: 100 nM and 1000 nM (sheet 'Samples'), CATDS: 2.4440515668024899E-2; n = 1
# NUAK1 = conditions: read-out: apparent Kd; compound concentrations: 100 nM and 1000 nM (sheet 'Samples'), CATDS: 4.1044446827870798E-2; n = 1
# NUAK2 = conditions: read-out: apparent Kd; compound concentrations: 100 nM and 1000 nM (sheet 'Samples'), CATDS: 3.8421609760156301E-2; n = 1
# PKN1 = conditions: read-out: apparent Kd; compound concentrations: 100 nM and 1000 nM (sheet 'Samples'), CATDS: 3.7942588141146198E-2; n = 1
# PKN2 = conditions: read-out: apparent Kd; compound concentrations: 100 nM and 1000 nM (sheet 'Samples'), CATDS: 2.7249776498222002E-2; n = 1
# PKN3 = conditions: read-out: apparent Kd; compound concentrations: 100 nM and 1000 nM (sheet 'Samples'), CATDS: 1.9288035237500001E-2; n = 1
# PRKAA1 = conditions: read-out: apparent Kd; compound concentrations: 100 nM and 1000 nM (sheet 'Samples'), CATDS: 2.2574550296483802E-2; n = 1
# PRKAA2 = conditions: read-out: apparent Kd; compound concentrations: 100 nM and 1000 nM (sheet 'Samples'), CATDS: 1.9838935716802002E-2; n = 1
# PRKACA = conditions: read-out: apparent Kd; compound concentrations: 100 nM and 1000 nM (sheet 'Samples'), CATDS: 9.6222688341774595E-2; n = 1
# PRKACB = conditions: read-out: apparent Kd; compound concentrations: 100 nM and 1000 nM (sheet 'Samples'), CATDS: 7.2959241198541205E-2; n = 1
# PRKAG1 = conditions: read-out: apparent Kd; compound concentrations: 100 nM and 1000 nM (sheet 'Samples'), CATDS: 2.1564965270821398E-2; n = 1
# PRKAG2 = conditions: read-out: apparent Kd; compound concentrations: 100 nM and 1000 nM (sheet 'Samples'), CATDS: 2.8394039575996899E-2; n = 1
# PRKCA = conditions: read-out: apparent Kd; compound concentrations: 100 nM and 1000 nM (sheet 'Samples'), CATDS: 4.1441031849898502E-2; n = 1
# PRKCB = conditions: read-out: apparent Kd; compound concentrations: 100 nM and 1000 nM (sheet 'Samples'), CATDS: 3.5643049371418899E-2; n = 1
# PRKCD = conditions: read-out: apparent Kd; compound concentrations: 100 nM and 1000 nM (sheet 'Samples'), CATDS: 5.5614379812914103E-2; n = 1
# PRKCQ = conditions: read-out: apparent Kd; compound concentrations: 100 nM and 1000 nM (sheet 'Samples'), CATDS: 6.3184001345655702E-2; n = 1
# PRKD2 = conditions: read-out: apparent Kd; compound concentrations: 100 nM and 1000 nM (sheet 'Samples'), CATDS: 1.9916010120102301E-2; n = 1
# PRKG1 = conditions: read-out: apparent Kd; compound concentrations: 100 nM and 1000 nM (sheet 'Samples'), CATDS: 8.1540237220624201E-2; n = 1
# PRKX = conditions: read-out: apparent Kd; compound concentrations: 100 nM and 1000 nM (sheet 'Samples'), CATDS: 3.8731961225305901E-2; n = 1
# ROCK1 = conditions: read-out: apparent Kd; compound concentrations: 100 nM and 1000 nM (sheet 'Samples'), CATDS: 7.2769225266658799E-2; n = 1
# ROCK2 = conditions: read-out: apparent Kd; compound concentrations: 100 nM and 1000 nM (sheet 'Samples'), CATDS: 5.7736516058252897E-2; n = 1
# RPS6KA5 = conditions: read-out: apparent Kd; compound concentrations: 100 nM and 1000 nM (sheet 'Samples'), CATDS: 2.03243213098795E-2; n = 1
# RPS6KB1 = conditions: read-out: apparent Kd; compound concentrations: 100 nM and 1000 nM (sheet 'Samples'), CATDS: 4.2911282581945501E-2; n = 1
# AKT1 = conditions: read-out: apparent Kd; compound concentrations: 100 nM and 1000 nM (sheet 'Samples'), CATDS: 9.2646573747736397E-2; n = 1
# AKT2 = conditions: read-out: apparent Kd; compound concentrations: 100 nM and 1000 nM (sheet 'Samples'), CATDS: 0.116273813691737; n = 1
# MAP2K1 = conditions: read-out: apparent Kd; compound concentrations: 100 nM and 1000 nM (sheet 'Samples'), CATDS: 9.2730141301733807E-2; n = 1
# MAP2K2 = conditions: read-out: apparent Kd; compound concentrations: 100 nM and 1000 nM (sheet 'Samples'), CATDS: 9.7397505320664393E-2; n = 1
# MAP4K3 = conditions: read-out: apparent Kd; compound concentrations: 100 nM and 1000 nM (sheet 'Samples'), CATDS: 0.10467989294056; n = 1
# NQO1 = conditions: read-out: apparent Kd; compound concentrations: 100 nM and 1000 nM (sheet 'Samples'), CATDS: 0.121643058614981; n = 1
# RIOK2 = conditions: read-out: apparent Kd; compound concentrations: 100 nM and 1000 nM (sheet 'Samples'), CATDS: 0.103588865131405; n = 1
# TP53RK = conditions: read-out: apparent Kd; compound concentrations: 100 nM and 1000 nM (sheet 'Samples'), CATDS: 8.4192999566122695E-2; n = 1
smiles,measurement,setting,value
COc1ccc(O)c(C(=O)c2ccc(C(=O)N[C@@H]3CCCNC[C@H]3NC(=O)c3ccncc3)cc2)c1F.Cl [RO4367842-001],potency estimated from few doses,ADRBK1; CATDS: 2.1593661333857501E-2,587 nM
same,potency estimated from few doses,AKT3; CATDS: 1.9200970976664199E-2,1460 nM
same,potency estimated from few doses,CDC42BPA,129 nM
same,potency estimated from few doses,CDC42BPB,17.2 nM
same,potency estimated from few doses,CDC42BPG,25.7 nM
same,potency estimated from few doses,CDKL5,115 nM
same,potency estimated from few doses,CHEK1,33.5 nM
same,potency estimated from few doses,JAK2,294 nM
same,potency estimated from few doses,NUAK1,51.7 nM
same,potency estimated from few doses,NUAK2,60.9 nM
same,potency estimated from few doses,PKN1,62.9 nM
same,potency estimated from few doses,PKN2,182 nM
same,potency estimated from few doses,PKN3,1400 nM
same,potency estimated from few doses,PRKAA1,448 nM
same,potency estimated from few doses,PRKAA2,1090 nM
same,potency estimated from few doses,PRKACA,11.1 nM
same,potency estimated from few doses,PRKACB,17 nM
same,potency estimated from few doses,PRKAG1,592 nM
same,potency estimated from few doses,PRKAG2,155 nM
same,potency estimated from few doses,PRKCA,50.5 nM
same,potency estimated from few doses,PRKCB,74.4 nM
same,potency estimated from few doses,PRKCD,27.2 nM
same,potency estimated from few doses,PRKCQ,21.6 nM
same,potency estimated from few doses,PRKD2,1050 nM
same,potency estimated from few doses,PRKG1,14.2 nM
same,potency estimated from few doses,PRKX,59.6 nM
same,potency estimated from few doses,ROCK1,17 nM
same,potency estimated from few doses,ROCK2,25.4 nM
same,potency estimated from few doses,RPS6KA5,897 nM
same,potency estimated from few doses,RPS6KB1,46.5 nM
N#Cc1c(NC(=O)c2cccc3ccccc23)sc2c1CCCC2 [GW620972X],potency estimated from few doses,ADRBK1; CATDS: 9.9298321917506205E-2,1570 nM
same,potency estimated from few doses,AKT1,1820 nM
same,potency estimated from few doses,AKT2,1170 nM
same,potency estimated from few doses,AKT3; CATDS: 9.8238280231453798E-2,1610 nM
same,potency estimated from few doses,MAP2K1,1820 nM
same,potency estimated from few doses,MAP2K2,1640 nM
same,potency estimated from few doses,MAP4K3,1420 nM
same,potency estimated from few doses,NQO1,1080 nM
same,potency estimated from few doses,RIOK2,1440 nM
same,potency estimated from few doses,TP53RK,2270 nM
